Compounds without any hit were thinned out: in the full panel of roughly 83,000, 20% have a hit.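 For each line, cells grew in 96-well plates with the test compound present at a single concentration for 48 hours.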 Unmarked numbers belong to inactive results. Calls of active or inactive are those of the source. Rule for the calls: active = growth percent below 10; inactive = the rest.

Among the test systems are SK-MEL-2 melanoma; EKVX NSCLC; SN12C renal; UO-31 renal; TK-10 renal; ACHN renal; CAKI-1 renal; A498 renal; CCRF-CEM leukemia; MOLT-4 leukemia.
Holding throughout (assay): NCI-60 one-dose screen, 48 h (100 = growth as untreated, 0 = no growth, -100 = all killed)
What all share (settings): 10 µM unless noted

Turning to `CC(=O)OCCCCCCn1c2ccccc2c2c3c(c4c5ccccc5n(C)c4c21)C(=O)N(O)C3=O`, the growth in the assay with SK-MEL-2 melanoma was 84.6%; in the assay on EKVX NSCLC, 98.6%; in the assay on SN12C renal it was 70%; with UO-31 renal, 50%; in the assay on TK-10 renal, 80.6%; with ACHN renal it was 74.9%. Further, the growth is 4.21% (active) with CAKI-1 renal, 52.9% with A498 renal, 34.3% in the assay on CCRF-CEM leukemia and 10.9% in the assay on MOLT-4 leukemia.
As for `Cc1ccc(-c2nc3ccc(Cl)cc3c(=O)n2N2C(=O)CSC2c2ccccc2Cl)cc1` (centres undefined), the growth with SK-MEL-2 melanoma was 96.2%; in the assay on EKVX NSCLC, 60%; in the assay with SN12C renal, 69%; with UO-31 renal, 67.2%; with TK-10 renal, 74.6%; in the assay with ACHN renal, 26.4%. In addition, the growth in the assay on CAKI-1 renal is 60.3%; in the assay with A498 renal it was 84.8%; in the assay with CCRF-CEM leukemia, 74.8%; in the assay with MOLT-4 leukemia, 82.7%.
On to `CSc1ccc(N(C)c2nc(C)nc3c2CCC3)cc1`, for which the growth with SK-MEL-2 melanoma is 24%; in the assay on EKVX NSCLC, 52.6%; in the assay with SN12C renal it was 18.4%; in the assay with UO-31 renal, 29.3%; in the assay with TK-10 renal it was 56.6%; in the assay with ACHN renal, 18.3%. The growth was 20.5% in the assay on CAKI-1 renal, -8.39% (active) in the assay on A498 renal, 8.07% (active) in the assay on CCRF-CEM leukemia and 6.54% (active) in the assay with MOLT-4 leukemia.
Regarding `CC1=CC(=O)N(c2cccc3c(N4C(=O)C=C(C)C4=O)cccc23)C1=O`, the growth with SK-MEL-2 melanoma is 87.5%; in the assay with EKVX NSCLC, 108%; in the assay on SN12C renal it was 93.3%; in the assay on UO-31 renal it was 33.3%; in the assay with TK-10 renal, 35.3%; in the assay on ACHN renal, 1.27% (active). The growth in the assay on CAKI-1 renal was 10.9%; in the assay with A498 renal, 124%; with CCRF-CEM leukemia, 11.2%.
Consider `CC1(C)C(=O)/C(=C\c2cccnc2)C[C@]2(C)[C@H]3CC[C@@H]4[C@@H](C(=O)/C=C/c5ccncc5)CC[C@@]4(C)[C@]3(C)CC[C@@H]12`, for which the growth with SK-MEL-2 melanoma was -3.01% (active); in the assay with EKVX NSCLC it was 50.4%; with SN12C renal it was 8.09% (active); in the assay on UO-31 renal, -94.5% (active); in the assay with TK-10 renal, 65.6%; in the assay on ACHN renal, -78.8% (active). Also, the growth in the assay with CAKI-1 renal is 28.4%; in the assay with A498 renal, 47.3%; in the assay on CCRF-CEM leukemia, 8.73% (active); in the assay with MOLT-4 leukemia, 8.03% (active).
Take `CCC(c1ccc(OC)cc1)C(CC)c1ccc(O)c(CN2CCCCC2)c1` (centres undefined): the growth was 79.7% with SK-MEL-2 melanoma; 64.6% in the assay with EKVX NSCLC; 66% in the assay on SN12C renal; 39.6% in the assay on UO-31 renal; 84.6% in the assay with TK-10 renal; 82.3% with ACHN renal. For the same compound, the figures for the growth with CAKI-1 renal, in the assay on A498 renal and with CCRF-CEM leukemia were 61.6%, 72.8% and 68.7%, respectively.
For the compound `COc1ccc(/C=C/C(=O)c2ccc([N+](=O)[O-])cc2)cc1`, the growth with SK-MEL-2 melanoma was 98.9%; in the assay with EKVX NSCLC, 128%; with SN12C renal it was 102%; with UO-31 renal, 89.9%; in the assay with TK-10 renal it was 101%; with ACHN renal it was 108%. Also, the growth in the assay with CAKI-1 renal is 123%; with A498 renal, 107%; in the assay on CCRF-CEM leukemia it was 85.3%.
In the case of `N#C/C(=C\c1ccc(-c2ccc(Br)cc2)o1)c1nc(-c2ccco2)cs1`, the growth is 103% with SK-MEL-2 melanoma; 41.6% in the assay on EKVX NSCLC; 92.3% in the assay on SN12C renal; 74.7% in the assay with UO-31 renal; 38.7% in the assay with TK-10 renal; 95.8% with ACHN renal. The growth was 88.8% in the assay with CAKI-1 renal, 101% in the assay with A498 renal, 89.9% in the assay on CCRF-CEM leukemia and 94.2% with MOLT-4 leukemia.
Turning to `COc1cc(OC)c2c(c1)c1nc3cc(C)c(C)cc3nc1n2CCN(C)C`, the growth in the assay with SK-MEL-2 melanoma was 103%; in the assay on EKVX NSCLC, 89.2%; in the assay with SN12C renal, 82.1%; in the assay on UO-31 renal, 74.1%; with TK-10 renal it was 182%; in the assay with ACHN renal, 84.3%. In addition, the growth was 69.7% in the assay on CAKI-1 renal, 105% in the assay on A498 renal, 79.6% with CCRF-CEM leukemia and 73.2% in the assay on MOLT-4 leukemia.
Regarding `Oc1ccc(CCC2CCCC(CCc3ccc(OCCF)cc3)N2)cc1` (centres undefined), the growth in the assay with SK-MEL-2 melanoma is 104%; in the assay with EKVX NSCLC, 105%; with SN12C renal it was 89.6%; in the assay on UO-31 renal, 72%; in the assay with TK-10 renal, 96.7%; in the assay on ACHN renal it was 99.8%. In addition, the growth in the assay with CAKI-1 renal is 89.2%; with A498 renal, 96.9%; in the assay with CCRF-CEM leukemia, 88.3%.
Take `N#C/C(=C\c1ccc(-c2cccc(C(F)(F)F)c2)o1)c1nc(-c2ccco2)cs1`: the growth in the assay with SK-MEL-2 melanoma was 103%; with EKVX NSCLC it was 43%; in the assay with SN12C renal it was 89.2%; with UO-31 renal, 62.8%; with TK-10 renal, 49.1%; with ACHN renal, 87.2%. The growth in the assay on CAKI-1 renal is 87.1%; in the assay on A498 renal it was 104%; with CCRF-CEM leukemia, 93.7%.
Take `N#CC1C(=N)Cc2ccccc2-c2ccccc21` (centres undefined): the growth in the assay with SK-MEL-2 melanoma is 31.1%; with EKVX NSCLC, 67.1%; in the assay with SN12C renal it was 54.2%; with UO-31 renal, 53.8%; with TK-10 renal, 78.1%; with ACHN renal, 75%. Moreover, the growth was 29% in the assay on CAKI-1 renal, 55.3% in the assay on A498 renal, 62.6% with CCRF-CEM leukemia and 25.8% in the assay with MOLT-4 leukemia.
On to `Cn1c(/C(C#N)=C/c2ccc3ccccc3c2)cc2ccccc21`, for which the growth with SK-MEL-2 melanoma is 71.7%; in the assay on EKVX NSCLC, 37.4%; in the assay with SN12C renal, 33.5%; in the assay on UO-31 renal, 57.5%; in the assay on TK-10 renal, 106%; in the assay with ACHN renal, 35.4%. Also, the growth with CAKI-1 renal is 28.5%; in the assay on A498 renal, 2.85% (active); in the assay with CCRF-CEM leukemia, 11.8%.
